# Source: PubChem BioAssay (NCATS)
# “And” between values parts separate entries of the source, which are not always exact repeats. Equal entries are not always repeated. The source made the active and inactive calls. The call rests on the fitted dose curve; in most records, active means well fitted activation curve with a large enough effect; inconclusive means small, poorly fitted or top-dose-only effect; inactive means no such curve, though single readings can be large or run the other way.
# Molecular target: Cytochrome P450 3A4 (Homo sapiens) (UniProt P08684)
# Sequence (P08684 whole entry, looked up): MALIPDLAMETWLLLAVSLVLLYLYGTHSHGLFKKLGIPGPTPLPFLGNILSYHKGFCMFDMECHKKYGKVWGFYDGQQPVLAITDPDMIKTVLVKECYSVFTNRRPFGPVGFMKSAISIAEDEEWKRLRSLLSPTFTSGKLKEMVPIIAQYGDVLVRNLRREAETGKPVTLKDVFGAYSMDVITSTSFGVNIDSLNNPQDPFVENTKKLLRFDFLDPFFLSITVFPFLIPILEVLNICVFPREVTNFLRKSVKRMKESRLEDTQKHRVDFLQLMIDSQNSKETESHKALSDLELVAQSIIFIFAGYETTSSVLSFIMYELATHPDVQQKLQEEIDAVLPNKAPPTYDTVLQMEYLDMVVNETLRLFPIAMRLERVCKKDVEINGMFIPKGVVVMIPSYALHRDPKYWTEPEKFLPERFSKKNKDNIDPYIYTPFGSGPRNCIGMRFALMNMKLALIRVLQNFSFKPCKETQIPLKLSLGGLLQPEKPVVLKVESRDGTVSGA
# Assay: qHTS Assay for Activators of Cytochrome P450 3A4 (AID 885); further: nearly all actives have a fitted effect of over 65% in size
# Settings: recombinant CYP3A4, Luciferin-PPXE luminescence, 60 min; series mostly up to 57.1 µM; activity change, positive = activation: at the top concentration
# How it was run: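 Luminescent readout of luciferin formed from 25 uM Luciferin-PPXE (KM level) by 20 nM CYP3A4 in 200 mM KPO4, with 60 min NADPH-driven reaction at room temperature after 10 min compound exposure. Ketoconazole (57 uM) defined 100% inhibition.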
row,Structure (SMILES),"activity change, positive = activation"
1,COC(=O)c1ccc(C23CC4(C2)[C@H](CN(C)[C@@H]4c2ccccc2)C3c2ccc(C(F)(F)F)cc2)cc1 (some centres undefined),-50.5% (inactive)
2,COC(=O)[C@@H]1C[C@H]2CC[C@H](O)C[C@H]2N1Cc1ccc(N2CCOCC2)cc1,-51.5% (inactive)
3,CO[C@@H]1/C=C\CC(=O)N[C@@H](C)C(=O)OC[C@H](NS(=O)(=O)c2ccc(C)cc2)[C@H](C)/C=C\CC(=O)OC[C@H]1C,-37.9% [at 11.4 µM] (inactive)
4,CO[C@H]1COC(=O)[C@@H](C)COC(=O)[C@@H](Cc2ccccc2)NC(=O)C/C=C\[C@H]1C,-36.8% [at 11.4 µM] (inactive)
5,CO[C@@H]1COC(=O)C/C=C\[C@@H](C)[C@H](OC)COC(=O)[C@H](COCc2ccccc2)NC(=O)C/C=C\[C@H]1C,-41.7% [at 11.4 µM] (inactive)
6,COc1ccc(O[C@H]2C=C[C@@H](c3ccccc3)O[C@H]2CO/N=C(/C)CCC(=O)OC[C@@H]2O[C@H](C#Cc3ccccc3)C=C[C@@H]2Oc2ccc(C)cc2)cc1,-52.7% [at 11.4 µM] (inactive)
7,C#CCCCO/N=C1/C[C@@H](O)[C@@H](O)[C@@H]2[C@@H]3C(=O)N(CCC(=O)OCC)C(=O)[C@H]3CC[C@@H]12,-45.7% [at 11.4 µM] (inactive)
8,CC1(C)CC(=O)c2c(oc3cc(O)c(O)cc23)C1,-39.3% (inactive)
9,COC(=O)[C@@H]1C[C@@H]2CC[C@@H](O)C[C@@H]2N1Cc1ccc(N2CCN(C)CC2)cc1,-46% (inactive)
10,CC(=O)OC[C@@H]1O[C@H](CCO/N=C(\C)CCN2CCc3nc(-c4ccccc4)c(-c4ccccc4)cc3C2)C=C[C@@H]1OC(C)=O,-47.2% [at 11.4 µM] (inactive)
11,CC(=O)OC[C@@H]1O[C@H](C/C=N\O[C@@H](C)c2cn([C@H](CO)Cc3ccccc3)nn2)C=C[C@@H]1OC(C)=O,-51.6% [at 11.4 µM] (inactive) and -34% [at 11.4 µM] (inactive)
12,Cc1ccc(S(=O)(=O)N[C@H]2COC(=O)[C@H](C)COC(=O)[C@H](C)NC(=O)C/C=C\[C@H]2C)cc1,-41.3% [at 11.4 µM] (inactive)
13,CO[C@H]1COC(=O)[C@@H](C)COC(=O)[C@@H](COCc2ccccc2)NC(=O)C/C=C\[C@H]1C,-40.1% [at 11.4 µM] (inactive)
14,N#Cc1ccc(C23CC4(C2)[C@H](CN(Cc2ccc(C(F)(F)F)cc2)[C@@H]4c2ccccc2)C3c2ccccc2)cc1 (some centres undefined),-57.8% (inactive)
15,CO[C@H]1COC(=O)[C@H](Cc2ccccc2)NC(=O)C/C=C\[C@@H](C)[C@H](OC)COC(=O)C/C=C\[C@@H]1C,-59.6% [at 11.4 µM] (inactive)
16,COc1ccc(COC(=O)N/N=C2/C[C@@H](O)[C@@H](O)[C@@H]3[C@@H]4C(=O)N(C(C)(C)C)C(=O)[C@H]4CC[C@H]23)cc1,-30.7% [at 11.4 µM] (inactive)
17,c1ccc(-c2ccc(CN3C[C@@H]4C(c5ccccc5)C5(c6cccnc6)CC4(C5)[C@H]3c3ccccc3)cc2)cc1 (some centres undefined),-59% (inactive)
18,CCC1=C2CC[C@H]3C(=O)N(CC(=O)OC)C(=O)[C@H]3[C@H]2[C@@]2(C)C(=NCC(=O)OC)OC(=O)N2C1=O,-54.5% (inactive)
19,COc1ccc(COC(=O)N/N=C2/C[C@@H](O)[C@@H](O)[C@@H]3[C@@H]4C(=O)N([C@@H](C)c5ccccc5)C(=O)[C@H]4CC[C@@H]23)cc1,-39.8% [at 11.4 µM] (inactive)
20,CCC1=C2CC[C@H]3C(=O)N(c4ccccc4)C(=O)[C@H]3[C@H]2[C@@]2(C)C(=O)N(CC(=O)OC)C(=O)N2C1=O,-54.5% (inactive)

row,Structure (SMILES),"activity change, positive = activation"
1,COC(=O)c1ccc(C23CC4(C2)[C@H](CN(Cc2ccc(C(F)(F)F)cc2)[C@@H]4c2ccccc2)C3c2ccccc2)cc1 (some centres undefined),-48.5% (inactive)
2,CC(C)=CCC/C(C)=C/CO/N=C1/C[C@@H](O)[C@@H](O)[C@@H]2[C@@H]3C(=O)N(C4CCCCC4)C(=O)[C@H]3CC[C@H]12,-36.4% [at 11.4 µM] (inactive)
3,O=C1[C@H]2[C@H]3[C@H](O)[C@H](O)C/C(=N/OC[C@@H](O)COCc4ccco4)[C@@H]3CC[C@@H]2C(=O)N1c1cccc(Oc2ccccc2)c1,-40.2% [at 11.4 µM] (inactive)
4,CO[C@H]1COC(=O)[C@H]2CCCN2C(=O)C/C=C\[C@@H](C)[C@H](OC)COC(=O)[C@@H](OCc2ccccc2)/C=C\[C@@H]1C,-30.9% [at 11.4 µM] (inactive)
5,CCCCNC(=O)C(c1ccc(OCC(=O)OC)c(C(=O)OC)c1)N(CCOC)C(=O)CCCCCN1C(=O)NC(c2ccc(-c3ccccc3)cc2)C(C(=O)OCc2ccccc2)=C1C (centres undefined),-46.4% (inactive)
6,N#Cc1ccc(C23CC4(C2)[C@H](CN(Cc2ccc(-c5ccccc5)cc2)[C@@H]4c2ccccc2)C3c2ccccc2)cc1 (some centres undefined),-39% (inactive)
7,N#Cc1ccc(C23CC4(C2)[C@H](CN(CC2CCCCC2)[C@@H]4c2ccccc2)C3c2ccc(Cl)nc2)cc1 (some centres undefined),-51% (inactive)
8,Cc1ccc(S(=O)(=O)N[C@H]2COC(=O)[C@@H](C)COC(=O)[C@H](C)NC(=O)C/C=C\[C@H]2C)cc1,-40.2% [at 11.4 µM] (inactive)
9,COC(=O)[C@@H]1C[C@@]2(O)[C@@H](O)[C@@H](O)[C@@H](O)C[C@H]2N1Cc1cc(F)ccc1F,-30.5% (inactive)
10,COC(=O)[C@@H]1C[C@H]2CC[C@H](O)C[C@H]2N1Cc1ccc(-c2ccccc2)cc1,-46.3% (inactive)
11,CN1C[C@@H]2C(c3ccc(Cl)nc3)C3(c4ccc(C#N)cc4)CC2(C3)[C@H]1c1ccccc1 (some centres undefined),-44.9% (inactive)
12,CO[C@@H]1COC(=O)C/C=C\[C@@H](C)COC(=O)[C@H](Cc2ccccc2)NC(=O)C/C=C\[C@H]1C,-39.1% [at 11.4 µM] (inactive)
13,COc1cccc([C@H](O)Cn2cc(-c3cccc(CON=C(C)C)c3)nn2)c1,-43.8% [at 11.4 µM] (inactive)
14,O=C1[C@H]2[C@H]3[C@H](O)[C@H](O)C/C(=N/OC[C@@H](O)COCc4ccco4)[C@H]3CC[C@@H]2C(=O)N1C1CCCCC1,-43.8% [at 11.4 µM] (inactive)
15,Cn1c(N)c(C(=O)COC(=O)c2ccnc3ccccc23)c(=O)n(C)c1=O,-56.8% (inactive)
16,COC(=O)[C@@H]1C[C@@]2(O)[C@H](O)[C@H](O)[C@H](O)C[C@H]2N1Cc1cc(OC)cc(OC)c1,-39.3% (inactive)
17,COC(=O)c1ccc(CN2[C@H](C(=O)OC)C[C@@]3(O)[C@H](O)[C@H](O)[C@H](O)C[C@@H]23)cc1,-38.6% (inactive)
18,COCCNC(=O)[C@H](C)/C=C/C(NC(=O)OCc1ccccc1)c1ccc(C(=O)OC)cc1 (some centres undefined),-55.9% (inactive)
19,CCC1=C2CC[C@H]3C(=O)N(CC)C(=O)[C@H]3[C@H]2[C@@]2(C)C(=NCC(=O)OC)OC(=O)N2C1=O,-56.3% (inactive)
